KDM5B inhibitor: blocks human KDM5B histone demethylase activity; Q9UGL1; KDM5B demethylase, FDH-coupled NADH fluorescence (FDH is formaldehyde dehydrogenase); Potency, µM (top dose mostly 57.7 µM), hits mostly inhibitors; hit rate 2.6% among 220,000; active = well fitted inhibition curve with a large enough effect; inconclusive = small, poorly fitted or top-dose-only effect; inactive = no such curve, though single readings can be large or run the other way; also: potency is read from the fitted curve at half-maximal effect; 0% is about no effect; nearly all actives have a fitted effect of over 70% in size
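Inhibition is measured as reduced NADH fluorescence generation from FDH coupling to formaldehyde release. Truncated KDM5BΔAP at 200 nM final acts on H3K4me3 peptide (12.5 µM in substrate mix) in pH 7.5 HEPES buffer with Tween-20, 30 min, room temperature.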
IP6K1 inh: inhibitors of human IP6K1 | Q92551 | IP6K1 kinase, ADP-Glo luminescence, 2 h; stronger effect = lower value | activity change, % (series mostly up to about 58 µM) | hit rate 0.81% among 140,000 | AID 1645851; in the data active = activity change below about -25%; also: % is scaled to controls: 0 for no effect and ±100 for the full control effect
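ADP-Glo luminescence measures ADP made by human IP6K1 during a 2 h RT reaction with ATP/IP6 (mix at 1.3 mM/130 uM); top library doses 57.5 and 19.1 uM final.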
* = called active by the depositor; i = inactive; ? = inconclusive; . = no result given. Sampled rows, rich in hits. Any-hit rate of the full collection: about 2.7%.

SMILES | KDM5B inhibitor | IP6K1 inh
COc1ccc(-c2ccnc3nc(C4CCC4)nn23)cc1OC | ? | 6
OC[C@H]1C[C@@H](NCc2cccc(Cl)c2)[C@H](O)[C@@H]1O | ? | -13
Cc1cn2nc(C(=O)NC3CCCCC3)cc2c(N2CCCC2)n1 | 28µM* | -3
Cc1ccc(Cn2c(CN3CCOCC3)nc3ccccc32)cc1 | i | .
COC1CN(c2cccc(F)c2)C12CCN(S(=O)(=O)c1cccc(F)c1)CC2 (stereo unspecified) | . | 27
COc1ccc(-c2cc3c(=O)n(CCNC(=O)c4ccoc4)ccn3n2)cc1 | 20µM* | 0
CCOC(=O)COc1nc(C(C)C)c2c(c1C#N)CCCC2 | i | .
CCCn1nccc1C(=O)NCc1cccnc1Oc1ccc(C)nc1 | 32µM* | -14
O=c1c2nc(-c3ccsc3)ccc2ncn1-c1ccccc1 | 40µM* | 3
O=C(NCCc1ccc(Cl)cc1)c1ccc2nnc(-c3ccc(Cl)cc3Cl)n2c1 | . | 2
O=C(Nc1ccccc1Cl)c1cc(-c2cccs2)on1 | i | .
O=C1COc2ccc(N3CCCC3)nc2CN1Cc1ccccc1 | 35µM* | -3
COc1cccc(-c2cccc(CN3CCCC3C(=O)N(C)C)c2)c1 (stereo unspecified) | . | 1
CN(C(=O)c1ccc2c(c1)NC(C)(COCC1CC1)CO2)c1ccccc1 (stereo unspecified) | i | -11
COCCN1C(=O)c2ccccc2C(C(=O)NCCc2ccccc2)C12CCCC2 (stereo unspecified) | i | 0
CC(C)NC(=O)c1nc2cccnc2n(CCc2ccccc2)c1=O | . | -12
Cc1nc(CC2CCN(c3nccc(-c4cccnc4)n3)CC2)no1 | 22µM* | -7
O=C(CSc1ccccn1)c1ccc(Cl)cc1 | i | .
CC(C)NC(=O)c1nc(-c2ccccc2)c2ccccn12 | i | 1
CCCN(C(=O)C(=O)c1c[nH]c2ccccc12)c1ccc(F)cc1 | i | .
O=C(N[C@H]1CCN2C(=O)N(c3cccc4nsnc34)C(=O)[C@@H]2C1)c1ccc(F)c(Cl)c1 | 32µM* | -4
O=C(c1cncs1)N1CCc2c(cc(-c3cccc(F)c3)c(=O)n2CCN2CCCCC2)C1 | 28µM* | 16
CC(C)NC(=O)c1ccnc(-c2nnc3ccc(Nc4ccccc4)nn23)c1 | i | -9
O=C(Cc1c[nH]c2ncc(-c3ccccc3C(F)(F)F)cc12)NCc1cccnc1 | ? | -18
Cc1cnc(N2CC3CCC(C2)N3CC(F)(F)F)s1 | 56µM* | -8
SMILES | KDM5B inhibitor | IP6K1 inh
CCCc1noc(-c2cccn3c(CNC(=O)c4ccc(N(C)C)cc4)nnc23)n1 | ? | 10
CC(C)c1ccc(Nc2nnc(SCC(=O)NC(C)(C)C)s2)cc1 | i | .
Cc1ccc(Cl)cc1N1CCN(S(=O)(=O)c2ccc3c(c2)NC(=O)CCS3)CC1 | i | .
CN(C)C(=O)Cc1c[nH]c2ncc(-c3cnn(C)c3)cc12 | 40µM* | -15
Cc1ccc(NC(=O)CC2CCCN(c3cnn(C)c(=O)c3)C2)cc1F (stereo unspecified) | i | -1
COc1ccc(C(=O)C(C)OC(=O)c2cc(=O)c3ccccc3o2)cc1 (stereo unspecified) | i | .
COC[C@@]12CN(Cc3ccccc3)C[C@@H]1C(C)(C)COc1ccc(OC)cc12 | . | 17
C=CCn1c(Sc2ncccn2)nc2c1c(=O)[nH]c(=O)n2C | i | .
Cc1ccc(-c2cn3cc(C(=O)NCC(F)(F)F)nc3s2)cc1 | . | 9
CC(C)(N)C(=O)NCc1nc(-c2cccc(F)c2)c(-c2ccccn2)[nH]1 | i | -7
NC(=O)c1cccc(CN2CCCC23Cc2ccccc2N(C(=O)c2ccc(Cl)cc2)C3)c1 (stereo unspecified) | 79µM* | -14
COc1cccc(CNC(=O)c2cc3c(-c4ccccc4F)nn(C)c3s2)c1 | ? | -20
COC(=O)C1=C(N)Oc2n[nH]c(-c3ccccc3)c2C12C(=O)N(Cc1cccc(F)c1)c1ccccc12 (stereo unspecified) | i | .
c1csc(CN2Cc3[nH]cnc3C[C@H]2c2nc(-c3ccncc3)no2)c1 | 28µM* | 7
COc1ccc(CN2Cc3[nH]cnc3C[C@H]2C(=O)NCc2ccccc2)c2ccccc12 | 40µM* | 7
CC(C)C1CN(c2cncc(C(=O)N3CCCC3)n2)CCC(=O)N1CC1CC1 (stereo unspecified) | 28µM* | -2
CCOCCCNCc1cccc(Cl)c1 | i | .
c1cc(Cn2ccc3c(N4CCOCC4)nc(-c4ccc5cn[nH]c5c4)cc32)ccn1 | 35µM* | -6
Cc1cccc2nc(C(=O)N3CCC(=O)N(CC4CC4)C(C(C)C)C3)cn12 (stereo unspecified) | i | -8
COc1ccc(CN2CCc3nc(C(=O)Nc4ccc(Cl)cc4)oc3CC2)cc1OC | ? | 5
CC(C)NC(=O)N1CCC2(CC1)CN(Cc1ccncc1)Cc1ccccc1O2 | ? | -5
CNC(=O)C1(C)CN(Cc2ccccc2)Cc2ccc(NCC(C)C)nc21 (stereo unspecified) | ? | 13
CC(C)(Oc1nn(Cc2cccc(Cl)c2)c2ccccc12)C(=O)N1CCCC1 | ? | 1
CC(C)CNC(=O)c1ccc(-c2nnc3ccc(NC(=O)C4CC4)cn23)cc1 | 14µM* | -12
CSc1cccc(NC(=O)c2cc3c(N4CCCC4)nc(C)cn3n2)c1 | i | 0
SMILES | KDM5B inhibitor | IP6K1 inh
Cc1ccc(F)cc1NCc1ccccc1C#N | i | .
CCCCOC(=O)N1C[C@@H](CO)[C@@H]2Oc3c(C)cccc3[C@@H]21 | . | 6
CCOCCNC(=O)C1CCCN1Cc1ccc(-c2cc(C)cc(C)c2)cc1 (stereo unspecified) | . | -3
Cc1cc(-c2cnc3[nH]cc(CC(N)=O)c3c2)ccn1 | i | -7
COc1ccc(-c2ccc3c(c2)C(=O)N2C[C@@H](NS(=O)(=O)c4ccc(F)cc4)C[C@H]2C(=O)N3)c(OC)c1 | 35µM* | 0
CCCOc1nccnc1NC1CCN(C(=O)C2CCCO2)CC1 (stereo unspecified) | 25µM* | 4
CCn1ccc(C(=O)N2CCC3(CC2)c2[nH]c4ccccc4c2CCN3C)n1 | 28µM* | -4
Cc1ccc(-c2ccc3nnc(CNC(=O)C4CCCC4)n3n2)cc1C | ? | 12
O=c1cc(-c2ccccn2)oc2c(NCc3ccccc3)nccc12 | 40µM* | -20
CC(=O)Nc1cc(C(=O)N(C)Cc2ccco2)c2ccc(C)nc2c1 | ? | 11
O=C(Cn1ccn2nc(-c3ccccc3)c(CO)c2c1=O)Nc1ccc(Cl)cc1 | 28µM* | 5
Cc1cc(C)c(OCC(=O)NC2=NCCS2)c(C)c1 | i | .
c1ccc(Nc2ncc(-c3ccccc3)c3c2OCC3)cc1 | i | -10
CCc1noc(-c2ccn3c(CNC(=O)Cc4ccc(F)cc4)nnc3c2)n1 | i | 10
CC(=O)N1C[C@@H]2CCCN3CCC[C@@H]([C@H]23)[C@H]1CCCC(=O)N(C)C | 20µM* | 1
